# Bioassay records deposited in PubChem BioAssay by National Center for Advancing Translational Sciences (NCATS).
# AID923 – qHTS Assay for Allosteric/Competitive Inhibitors of Caspase-1: Spectroscopic Profiling in AFC Spectral Region | Potency, µM (titrated, usually from 57.5 µM), for inactives: at the top dose fluorescence increase, usual class: activators | AID 923, 2007 | 1.1% of 75,000 active | compound fluorescence, AFC spectral region (405/520 nm); note: potency is the fitted concentration of half-maximal effect; 0% is about no effect
#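 Compound autofluorescence profiled at 405 nm ex/520 nm em during kinetic caspase 1 run (50 nM enzyme, 5 uM Ac-WEHD-AFC, HEPES pH 7.5, 10 mM DTT). Titration up to 57 uM; baseline from regression intercept, normalized to AFC standard curve.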
# HSD17B inhib – inhibitors of human HSD17B10 dehydrogenase. Q99714. recombinant HSD17B10, NADH fluorescence kinetic. Potency, µM (series often up to 57.1 µM), inactives show at the top dose activity change, negative = inhibition, usual class: inhibitors. 7.6% of 75,000 active. AID 893;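 note: the protocol describes HADH2 (HSD17B10) and not the HSD17B4 of the title; potency is the fitted concentration of half-maximal effect; % is set by controls: 0 for no effect and ±100 for the full control effect; nearly all actives have a fitted effect of over 70% in size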
#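 His-tagged E. coli-expressed HADH2 at 20 nM in 100 mM Tris-HCl pH 9.0 with 0.01 % Tween-20, preincubated 15 min with compound at room temperature. Reaction with 1 mM NAD+ and 90 uM beta-hydroxybutyryl coenzyme A; NADH fluorescence (360/450 nm) read kinetically over 4 min, last minus first point.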
# GBA mod – modulators of human glucocerebrosidase | purified enzyme, resorufin glucoside fluorescence (screen aimed at inhibitors), 20 min | Potency, µM | 1.1% of 48,000 active | AID 360; in the data active = potency below about 15 µM; inconclusive = mostly about 16 µM to 33 µM;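 note: potency is the fitted concentration of half-maximal effect; the screen sought inhibitors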
# Target sequence (P04062 whole entry, looked up): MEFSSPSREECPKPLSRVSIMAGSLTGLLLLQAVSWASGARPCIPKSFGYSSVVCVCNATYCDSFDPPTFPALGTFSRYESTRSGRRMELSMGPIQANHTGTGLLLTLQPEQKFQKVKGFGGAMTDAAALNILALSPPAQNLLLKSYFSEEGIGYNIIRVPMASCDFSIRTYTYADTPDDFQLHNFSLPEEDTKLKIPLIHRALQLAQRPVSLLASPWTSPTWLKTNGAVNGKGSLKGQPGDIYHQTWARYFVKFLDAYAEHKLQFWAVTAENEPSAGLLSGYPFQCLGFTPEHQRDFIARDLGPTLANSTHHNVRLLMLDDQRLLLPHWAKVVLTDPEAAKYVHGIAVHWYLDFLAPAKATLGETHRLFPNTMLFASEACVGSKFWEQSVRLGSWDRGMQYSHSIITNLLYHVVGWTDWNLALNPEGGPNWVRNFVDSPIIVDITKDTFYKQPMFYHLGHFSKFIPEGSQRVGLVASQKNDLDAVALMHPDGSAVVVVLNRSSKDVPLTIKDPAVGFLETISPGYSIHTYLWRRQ
#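 Wild-type enzyme at 0.2 nM final in 50mM citric acid/KH2PO4, 10mM sodium taurocholate, 0.01% tween-20, pH 5.9, with resorufin beta-D-glucopyranoside at 30 uM final. Compounds titrated, 20 min at RT, red fluorescence read; AC50 from titration.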
# HADH2 inh – HADH2 (human) dehydrogenase inhibition; 3.4% of 73,000 active; Q99714; Potency, µM (top dose mostly 57.1 µM), inactives show at the highest dose activity change, negative = inhibition, actives largely listed as inhibitors; recombinant HADH2, NADH fluorescence, beta-hydroxybutyryl-CoA; note: potency is the fitted concentration of half-maximal effect; % is set by controls: 0 for no effect and ±100 for the full control effect; nearly all actives have a fitted effect of over 60% in size
#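 NADH fluorescence (ex 360/em 450 nm) read every 30 s for 4 min; activity taken as last-minus-first time point difference. Enzyme 20 nM, NAD+ 1 mM, beta-hydroxybutyryl-CoA 90 uM, pH 9.0 Tris buffer.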
# 4-MU autofl – compound fluoresces in the 4-MU spectral region. 11% of 59,000 active. compound autofluorescence, 340/450 nm, 4-MU equivalents; active compounds read high. max dye-equivalent concentration, M; in the data active = max dye-equivalent concentration above about 10 nM; inconclusive = mostly about 1.1 nM to 9.6 nM
#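 Intrinsic fluorescence at 340/450 nm (ex/em) was read after 15 min at room temperature in pH 8.0, 100 mM Tris. Each compound concentration expressed as 4-MU-equivalent concentration from a six-point 4-MU standard series on each plate.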
# A350 autofl – A350 region autofluorescence | Compound autofluorescence, 340/450 nm, Alexa 350 dye-equivalents; active compounds read high | max dye-equivalent concentration, M | 11% of 59,000 active | AID 590; in the data active = max dye-equivalent concentration above about 10 nM; inconclusive = mostly about 1.1 nM to 9.6 nM
# An asterisk follows results filed as active; i = inactive; ? = inconclusive; · = not tested or not shown; ! = not active in a repeat; [ ] = remark or other dose. In the library only some 13% were active in any assay of this set; here they are far more common. Unless noted, calls come from the whole dose curve; as a rule, active = well fitted curve in the direction sought with a large enough effect; inconclusive = small, poorly fitted or top-dose-only effect, or another doubt; inactive = no such curve, though single readings can be large; an effect the other way counts as inactive or inconclusive.
SMILES,AID923,HSD17B inhib,GBA mod,HADH2 inh,4-MU autofl,A350 autofl
Cc1ccc2cccc(SCC(=O)N3CCOCC3)c2n1,-1%,32µM*,·,-9%,·,·
C=CC1=C(C(=O)O)N2C(=O)C(NC(=O)/C(=N\O)c3csc(N)n3)C2SC1 (centres undefined),-1%,-9%,·,·,·,·
COC(=O)c1ccc(CCc2cc(O)ccc2O)cc1,-5%[11.5 µM],0.79µM*,·,1.3µM*,i,i
CC(=O)C(Sc1nc(N2CCOCC2)nc(N2CCOCC2)n1)C(=O)Nc1ccccc1 (centres undefined),12%,32µM*,·,-2%,4.3e-08M*,4.6e-08M*
Cc1cccc(N(CC(=O)NC2CCCCC2)C(=O)c2c(C)noc2C)c1,0%,0%,>77,3%,i,i
NNC(=O)[C@@H](O)[C@H](O)[C@H](O)CO,2%[11.5 µM],7%[11.4 µM],·,5%[11.4 µM],i,i
N[C@@H](CSCc1ccc(I)cc1)C(=O)O,5%[11.5 µM],7%[11.4 µM],·,-7%[11.4 µM],i,i
Nc1cc(C(Cl)=C(Cl)Cl)c(S(N)(=O)=O)cc1S(N)(=O)=O,-2%,3%,·,3%[25.6 µM],i,i
O=C(Nc1cccc(C(F)(F)F)c1)c1cc(-c2cccs2)on1,1%,-9%,4.8*,-3%,i,i
Cc1ccc(-n2c(=O)[nH]c3c(C(N)=O)nc(-c4ccc(C)o4)nc32)cc1,9%,25µM*,>77,-65%,2.2e-08M*,2.1e-08M*
CCOC(=O)c1[nH]c(C)c(/C(O)=C2\C(=O)C(=O)N(CCN(C)C)C2c2ccncc2)c1C (centres undefined),0%,-5%,>77,-5%,?,1.3e-08M*
Cc1ccc(N(CN2CCCC2=O)C(=O)c2ccc(OC(C)C)cc2)cc1,3%,-2%,>77,0%,i,i
O=C(NCc1ccc2c(c1)OCO2)c1cccc(C(=O)NCc2ccc3c(c2)OCO3)c1,1%,-14%,·,-6%,·,·
O=C(Nc1ccccc1)N1CCCC2(CCN(C(=O)c3cccc(F)c3)CC2)C1,0%,-1%,·,4%,i,i
COCCN(C(=O)Cc1cccs1)c1nnc(-c2cccnc2)s1,0%,1%,>77,-1%,i,i
Cc1ccc2c(c1)c1c(n2CC(O)Cn2nc(C)c(Br)c2C)C(=O)CCC1 (centres undefined),0%,?,>77,4%,2.2e-08M*,2e-08M*
CCCCc1cc(=O)oc2cc(OCc3nn[nH]n3)c(Cl)cc12,0%,25µM*,>77,-1%,9.6e-08M*,1.3e-07M*
Cc1ccc(C)c(N2CCN(C(=O)c3cc4ccccc4oc3=O)CC2)c1,-3%,-7%,·,-9%,·,·
C[C@@H]1c2cccc(O)c2C(O)=C2C(=O)[C@@]3(O)C(O)=C(C(N)=O)C(=O)[C@@H](N(C)C)[C@@H]3[C@@H](O)[C@@H]21,2%[25.7 µM],?,·,13µM*!,?,?
CSc1nc(N2CCOCC2)c2c3c(sc2n1)CCC3,1%,-8%,>77,-9%,i,i
COc1ccc(-c2cn3cccnc3n2)cc1NC(=O)C1CC1,2%,?,>77,18%,7.4e-08M*,7.2e-08M*
C=CC1CO1 (centres undefined),3%,4%,·,-1%,·,·
Cc1ccc(S(=O)(=O)N[C@H]2COC(=O)[C@H](C)COC(=O)C/C=C\[C@H]2C)cc1,0%[11.5 µM],8%[11.4 µM],·,11%[11.4 µM],·,·
CCOC(=O)CSc1nc(N)c(C#N)c(-c2ccc(OCC)cc2)c1C#N,3%,?,>77,?,7.4e-08M*,7.5e-08M*
CCn1c(=O)c(C2=NS(=O)(=O)c3ccccc3N2)c(O)c2ccccc21,-2%,-12%,>77,-5%,?,?
O=c1c2ccccc2nc2n1CCN2,0%,25µM*,·,?,·,·
Cc1cc(=O)oc2cc(Oc3ncccn3)ccc12,11%,32µM*,>77,2%,1.5e-07M*,1.3e-07M*
CCC(=O)Nc1cc2nn(-c3ccc(OC)cc3)nc2cc1C,0%,3.2µM*,>77,-74%,2.3e-07M*,1.9e-07M*
